Screening results: PubChem BioAssay, National Center for Advancing Translational Sciences (NCATS)
Only some compounds are listed: those with a hit (about 12% of all), similar ones and a draw of the others.
L3MBTL1 block: qHTS Assay for the Inhibitors of L3MBTL1; AlphaScreen L3MBTL1–H3K9me1 peptide binding; AID 485360, 2010; Potency, µM (doses to about 57.1 µM), for the others: at the top dose activity, negative = inhibition, usual class: inhibitors; 230,000 tested, 0.66% active; further: on the % scale 0 is the no-effect control and ±100 the full control effect; nearly all actives have a fitted effect of over 60% in size
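AlphaScreen assay: L3MBTL1 (50 nM final) was preincubated 30 min at room temperature with biotinylated H3(1-15)K9me1 peptide (75 nM final), then 30 min with library compounds; streptavidin donor and nickel chelate acceptor beads (10 ug/mL final) added, 30 min dark.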
BAZ2B block: qHTS Assay for Inhibitors of BAZ2B; Bromodomain adjacent to zinc finger domain protein 2B (Homo sapiens), Q9UIF8; AlphaScreen BAZ2B-H3K14Ac peptide displacement; Potency, µM (top dose mostly 114 µM), without a hit: top-dose activity change, negative = inhibition, most hits filed as inhibitors; 360,000 tested, 4.4% active; AID 504333, 2011; further: on the % scale 0 is the no-effect control and ±100 the full control effect; nearly all actives have a fitted effect of over 60% in size
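Protein-peptide AlphaScreen: BAZ2B 50 nM, b-H3K14Ac 50 nM, 1x PBS pH 7.4 + 0.01% Tween-20. Preincubation 30 min RT; cpd 30 min RT (top 110 uM); beads 20 min RT, light-protected.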
JMJD2A Tudor: qHTS Assay for Inhibitors of JMJD2A-Tudor Domain; Lysine-specific demethylase 4A (Homo sapiens), O75164; 390,000 tested, 4.4% active; AID 504339, 2011; Potency, µM (titrated, usually from 114 µM), for the others: at the top dose activity change, negative = inhibition, hits mostly inhibitors; AlphaScreen JMJD2A-Tudor / H3K4me3 peptide binding; further: on the % scale 0 is the no-effect control and ±100 the full control effect; nearly all actives have a fitted effect of over 50% in size
G9a inh: qHTS Assay for Inhibitors of Histone Lysine Methyltransferase G9a. AID 504332, 2011. Potency, µM (highest dose often 102 µM), inactives show top-dose activity, negative = inhibition, hits mostly inhibitors. G9a H3K9 monomethylation, AlphaScreen, 2 h. Histone-lysine N-methyltransferase EHMT2 (Homo sapiens), Q96KQ7. 350,000 tested, 8.8% active; further: on the % scale 0 is the no-effect control and ±100 the full control effect; nearly all actives have a fitted effect of over 75% in size
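Readings reflect AlphaScreen signal from monomethyl-H3K9 antibody detection. HMT at 20 nM; substrate b-H3K9 500 nM; cofactor SAM 20 uM; 2 h RT reaction; compounds tested as titrations in qHTS with 15 min preincubation.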
HP1b binding inh: HTS for Inhibitors of HP1-beta Chromodomain Interactions with Methylated Histone Tails. Chromobox protein homolog 1 (Homo sapiens), P83916. AlphaScreen HP1-beta / biotin-H3K9me3 peptide binding. Potency, µM (titrated, usually from 114 µM), for inactives: top-dose activity change, negative = inhibition, usual class: inhibitors. 390,000 tested, 0.56% active. AID 540317, 2011; further: nearly all actives have a fitted effect of over 70% in size
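HP1-beta protein (50 nM final) preincubated 30 min at room temperature with biotinylated H3(1-18)K9me3 peptide (50 nM) in PBS pH 7.4, 0.01% Tween-20, then compound added for 30 min. AlphaScreen streptavidin donor/nickel chelate acceptor beads (10 ug/mL final), 30 min dark, luminescence read.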
Sfp PPTase inh: qHTS Assay for Inhibitors of Bacillus subtilis Sfp phosphopantetheinyl transferase (PPTase). 310,000 tested, 3.5% active. 4'-phosphopantetheinyl transferase ffp (Bacillus subtilis), Q9F4F7. Potency, µM, for inactives: largest response in the series, negative = inhibition, hits mostly inhibitors. AID 1490, 2009. Biochemical Sfp PPTase activity, qHTS;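 further: the enzyme is Sfp with the accession as filed and its product quenches rhodamine fluorescence; 0% = enzyme reaction without inhibitor and -100% = no enzyme wells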
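With Hepes-Na pH 7.6 buffer containing 10 mM MgCl2, Sfp (15 nM) modified BHQ-2-YbbR (12.5 uM) using rhodamine-CoA (5 uM). Two reads 30 minutes apart at 525/598 nm yielded each well's rate.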
An asterisk follows results filed as active; ? = inconclusive; nt = no result shown; ! = not confirmed by another sample; [ ] = remark or other dose. The call rests on the fitted dose curve; in most records, active means well fitted curve in the direction sought with a large enough effect; inconclusive means small, poorly fitted or top-dose-only effect, or another doubt; inactive means no such curve, though single readings can be large; an effect the other way counts as inactive or inconclusive. Potency means the concentration at half of the fitted maximal effect.

SMILES	L3MBTL1 block	BAZ2B block	JMJD2A Tudor	G9a inh	HP1b binding inh	Sfp PPTase inh
CCn1cc(CNC(=O)c2cc(COc3ccc(F)cc3F)on2)cn1	0%	2%	-18%	9%	11%	21%
COc1ccc(NC(=O)CSc2nnc3c(n2)[nH]c2ccc(S(=O)(=O)N(C)C)cc23)c(OC)c1	nt	nt	-33%	nt	3%	nt
O=[N+]([O-])c1cc(/C=N/N2CCN(c3ccccc3)CC2)ccc1Cl	-9%	?	-3%	-18%[59 µM]	38%	-15%
Cc1cccc(NCc2ccc([N+](=O)[O-])s2)c1	-7%	?	?	45µM*	-19%	6%
CCCCCOC(=O)Nc1ccc(S(=O)(=O)Nn2cnnc2)cc1	1%	-2%	89µM*	10%[59 µM]	-2%	-12%
Cc1cc2c3c([nH]c2cc1S(=O)(=O)NCCCOC(C)C)CC(C)(C)CC3=O	nt	3%	-14%	42%	26%	10%
COc1cccc(CNC(=O)C2CCN(S(=O)(=O)c3ccc4c(c3)CC(C)N4C(C)=O)CC2)c1 (stereo unspecified)	nt	0%	3%	-7%	15%	5%
O=c1[nH]c(-c2ccccc2Cl)nc2c1sc(=S)n2-c1ccccc1	0%	-16%	-21%	-24%	15%	1%
CN1CCN(c2ccc(NS(=O)(=O)c3ccc(Cl)cc3)cn2)CC1	-15%	-22%	-13%	?	32%	-12%
O=C(OC(C(=O)NCc1cccs1)c1ccccn1)c1cccs1 (stereo unspecified)	nt	56µM*	-11%	?	13%	-14%
O=[N+]([O-])c1cc(/C=N/O)ccc1Sc1ccccc1	nt	50µM*	56µM*	?	-40%	71µM*
COc1ccc(C(=O)CSc2nnc3ccccn23)cc1OC	nt	-1%	-16%	2%[59 µM]	75%	13%
Cc1ccsc1/C=N/Nc1ncnc2nc[nH]c12	30%	?	-16%	18%	22%	50µM*
COc1ccc(CNCCCC(=O)Nc2c(Cl)ccc(C)c2Cl)cc1OC	nt	56µM*	0.79µM*	3.2µM*	79µM*	-16%
CCCCNC(=O)C1CCN(Cc2ccc(OCc3ccccc3)cc2)CC1	47%	?	3.5µM*	11µM*	?	6%
COc1ccc2c(c1)c(C(=O)N/N=C/c1ccc(Br)cc1)c(C)n2C	7%	-5%	-3%	7%[59 µM]	30%	-15%
O=C(c1cc(-c2ccccc2O)on1)N1CCCCC1	nt	-1%	-2%	2%[59 µM]	47%	nt
C=CCNC(=S)NNc1nc(N2CCCC2)nc(N2CCCC2)n1	-7%	-32%	-20%	?	13%	40µM*
CC(OC(=O)c1ccc2c(c1)S(=O)(=O)c1ccccc1C2=O)C(N)=O (stereo unspecified)	nt	-9%	-13%	45µM*	-7%	0%
COc1cccc(C2=CC(c3ccccc3O)NC(C)(C)N2)c1 (stereo unspecified)	nt	nt	-15%[57.1 µM]	nt	4%[57 µM]	nt
COc1cccc(N2CCN(Cc3ccco3)CC2)c1	-4%	?	8.9µM*	nt	?	-28%
CCOc1ccc(C(=O)N(Cc2ccccc2)c2cccc(C)c2)cc1OC	nt	-17%	4%	?	60%	3%
C/C(=N\NC(=O)c1ccc(N(C)C)cc1)c1cccnc1	nt	?	-18%	25µM*	39%	-10%
CC1CCC2(CC1)NC(=O)N(NC(=O)C1CCN(C(=O)c3ccc(Cl)cc3)CC1)C2=O (stereo unspecified)	2%	-1%	-6%	6%[0.501 µM]	16%	nt
Cc1cccc(OCc2nc(-c3ccccn3)n[nH]2)c1	nt	8.9µM*	13µM*	23%[59 µM]	46%	1%
SMILES	L3MBTL1 block	BAZ2B block	JMJD2A Tudor	G9a inh	HP1b binding inh	Sfp PPTase inh
CCN(CC)CCN1C(=O)C(O)=C(C(=O)c2cccs2)C1c1ccccn1 (stereo unspecified)	nt	50µM*	?	32µM*	21%	56µM*
CC1(C)O[C@H]2OC([C@H](O)CON3C(=O)c4ccccc4C3=O)[C@H](O)[C@H]2O1 (stereo partly specified)	-1%	-31%	-33%	45µM*	18%	-2%
CC(C)c1ccc(S(=O)(=O)N2CCC(C(=O)NCc3ccco3)CC2)cc1	-5%	2%	-18%	?	-3%	nt
CCOc1cccc2sc(N(CCCN(C)C)C(=O)c3ccc(S(=O)(=O)N(C)CC4CCCO4)cc3)nc12 (stereo unspecified)	nt	-23%	-19%	-7%	9%	1%
COc1ccc(OC)c(CN2CCC(N3CCC(C(=O)NC4CC4)CC3)CC2)c1	nt	-9%	-14%	nt	57%	14%
CC(C)=NNc1nc(-c2ccccc2)cs1	-3%	-32%	-33%	?	1%	79µM*
CO/N=C(/C(=O)NC1C(=O)N2C(C(=O)O)=C(CSc3nc(=O)c(O)nn3C)CSC12)c1csc(N)n1 (stereo unspecified)	nt	nt	nt	1%[2.33 µM]	nt	50µM*!
COc1ccc(N2CC(C(=O)Nc3ccc([N+](=O)[O-])cc3Br)CC2=O)cc1 (stereo unspecified)	nt	-10%	-28%	?	-6%	5%
CCOc1ccc2c(c1)c(=O)c(S(=O)(=O)c1ccc(CC)cc1)cn2C	nt	-10%[57.1 µM]	-8%	5%	22%	3%
CCCn1c(C)nc2c(N3CCC(N(C)C)C3)nc(C)nc21 (stereo unspecified)	nt	nt	nt	nt	nt	25%
CC1(C)CC(=O)C2=C(C1)NC1=C(C(=O)c3ccccc31)C2c1ccc(O)cc1 (stereo unspecified)	-11%	40µM*	-29%[57.1 µM]	25µM*	7%	-18%
CCOc1ccc2c(c1)C(=O)c1cc(OCC(=O)O)ccc1-2	48%	-18%	-22%	nt	55%	1%
CCN(C(=O)Cn1c(=O)n(Cc2ccc3c(c2)OCO3)c(=O)c2ccc(C(=O)NC3CCCCC3)cc21)c1cccc(C)c1	nt	nt	-11%	-4%[59 µM]	41%	nt
COc1cccc(NC(=O)CSCc2cc(=O)c3ccc(C)c(C)c3[nH]2)c1	nt	7%	1%	8%[59 µM]	25%[57 µM]	nt
CCC(C(=O)Nc1ccc(C)c(Cl)c1)n1c(=O)c(-c2ccccc2NC(C)=O)nc2ccccc21 (stereo unspecified)	nt	-11%	-14%	-36%[59 µM]	10%	nt
